Reference: PubChem BioAssay (Tox21)
Inconclusive results are not listed. A call without a number means that no potency is given here. Calls of active or inactive are those of the source. Unless noted, the call rests on the fitted dose curve; in most records, active means well fitted curve in the direction sought with a large enough effect in the repeat runs; inconclusive means weak or mixed curves; inactive means no such curve, though single readings can be large; an effect the other way counts as inactive or inconclusive.

Assays:
[1] = qHTS assay to identify small molecule antagonists of the vitamin D receptor (VDR) signaling pathway - cell viability counter screen (AID 743225); further: nearly all actives have a fitted effect of over 50% in size; further: potency means the concentration at half of the fitted maximal effect
How it was run: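 VDR-bla HEK 293T cells, 4 h pre-incubation at 37C, then compound plus 1-alpha,25-dihydroxyvitamin D3 (3 nM final) for 16 h. After the beta-lactamase FRET read, CellTiter-Glo was added to the same wells; luminescence after 30 min at room temperature.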

[2] = qHTS assay to identify small molecule agonists of the NFkB signaling pathway (AID 1159509; active means well fitted curve in the direction sought with a large enough effect in the signal ratio in the repeat runs, not every such curve was filed as active; the % refers to the signal ratio)
How it was run: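 Readout: FRET fluorescence, 405 nm excitation, 460/530 nm emission; beta-lactamase expression disrupts FRET. Cells: ME-180 stably carrying NF-kB-driven bla reporter. Compound exposure 5 hr, 37 C, 5% CO2.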

[3] = qHTS assay to identify small molecule agonists of the endoplasmic reticulum stress response signaling pathway (AID 1159516; active means well fitted activation curve with a large enough effect in the signal ratio in the repeat runs, not every such curve was filed as active; the % refers to the signal ratio)
How it was run: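 Cells are seeded at 1,500 per well and incubated overnight. Compounds in DMSO are added for 5 hr at 37 C, then beta-lactamase FRET substrate for 2 hr at room temperature, and fluorescence at 460 and 530 nm is measured.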

[4] = qHTS assay to identify small molecule agonists of the endoplasmic reticulum stress response signaling pathway - cell viability counter screen (AID 1159517; calls by dose curve; further: nearly all actives have a fitted effect of over 50% in size; further: potency means the concentration at half of the fitted maximal effect)
How it was run: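 Steps: seed 1,500 ESRE-bla HeLa cells per well; incubate overnight at 37 C, 5% CO2; add compounds in DMSO for 5 hr; run FRET substrate 2 hr RT; add CellTiter-Glo, wait 30 min, read luminescence.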

[5] = qHTS assay to identify small molecule agonists of the AP-1 signaling pathway - cell viability counter screen (AID 1159525; calls by dose curve; further: nearly all actives have a fitted effect of over 55% in size; further: potency means the concentration at half of the fitted maximal effect)
How it was run: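 Same-well cytotoxicity counter screen of the Tox21 10K library in ME-180 cells. The readout is ATP-dependent luminescence after 5 h compound treatment. Data are normalised to DMSO and tetra n-octyl ammonium bromide controls.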

[6] = qHTS assay to identify small molecule agonists of the AP-1 signaling pathway (AID 1159526; calls by dose curve)
[7] = qHTS assay to identify small molecule agonists of the RXR signaling pathway - cell viability counter screen (AID 1159529); further: nearly all actives have a fitted effect of over 50% in size; further: potency means the concentration at half of the fitted maximal effect
How it was run: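 RXR-alpha-UAS-bla HEK 293T cells in medium with 2% charcoal-stripped FBS were preincubated 5 hr, then exposed to compounds for 16 hr at 37 C. Viability was read as CellTiter-Glo luminescence after 30 min at room temperature.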

[8] = qHTS assay to identify small molecule antagonists of the retinoid acid receptor (RAR) signaling pathway - cell viability counter screen (AID 1159551); further: nearly all actives have a fitted effect of over 35% in size; further: potency means the concentration at half of the fitted maximal effect
How it was run: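 Cells (C3RL4) are plated, incubated overnight, dosed with compound in DMSO, then given retinol at 1 uM final. After 6 h at 37 C, CellTiter-Glo is added and luminescence read following 30 min at room temperature.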

[9] = qHTS assay to identify small molecule agonists of the retinoic acid receptor (RAR) signaling pathway (AID 1159553); conditions: C3RL4 RARE luciferase reporter, agonist, 6 h; activation: at 73.3 µM (top of the series); further: potency means the concentration at half of the fitted maximal effect
How it was run: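 Seed C3RL4 reporter cells at 1,000 per well and incubate overnight at 37 C. Add compounds in DMSO, incubate 6 hr. Add luciferase reagent, wait 30 min at room temperature, read luminescence.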

[10] = biological target: Nuclear receptor ROR-gamma (Homo sapiens) (UniProt P51449); assay: qHTS assay to identify small molecule antagonists of the retinoid-related orphan receptor gamma (ROR-gamma) signaling pathway (AID 1159521; further: nearly all actives have a fitted effect of over 50% in size; further: potency means the concentration at half of the fitted maximal effect)
How it was run: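 Tet-on RORγ CHO cells carrying a ROR response element–luciferase reporter were pretreated with compounds for 2 h, then induced with 1 uM (final) doxycycline hyclate for 16 h at 37 C. Antagonism was read as decreased ONE-Glo luminescence.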

[11] = qHTS assay to identify small molecule agonists of the vitamin D receptor (VDR) signaling pathway - cell viability counter screen (AID 743224); further: nearly all actives have a fitted effect of over 50% in size; further: potency means the concentration at half of the fitted maximal effect
How it was run: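 Cells: VDR-bla, 2,000/well, settled 4 h. Treatment: compounds in DMSO, 16 h, 37C/5% CO2. Readout: CellTiter-Glo luminescence after 30 min RT.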

[12] = qHTS assay to identify small molecule antagonists of the retinoid-related orphan receptor gamma (ROR-gamma) signaling pathway - cell viability counter screen (AID 1159520); further: nearly all actives have a fitted effect of over 50% in size; further: potency means the concentration at half of the fitted maximal effect
How it was run: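 Tet-on ROR gamma CHO cells were given compounds for 2 hr, then doxycycline hyclate at 1 uM final, and incubated 16 hr at 37 C. Viability was measured as ATP content by CellTiter-Glo luminescence.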

[13] = qHTS assay to identify small molecule antagonists of the retinoic acid receptor (RAR) signaling pathway (AID 1159552; further: nearly all actives have a fitted effect of over 50% in size; further: potency means the concentration at half of the fitted maximal effect)
How it was run: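 RARE-luc C3RL4 cells; cpds + 1 uM (final) retinol, 6 hr, 37 C/5% CO2; luciferase reagent, 30 min RT, luminescence readout. Inhibitors of retinol-driven signal scored.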

[14] = qHTS assay to identify small molecule antagonists of the estrogen related receptor signaling pathway with the pleiotropic PPARgamma coactivator (PGC) cell viability counter screen (AID 1224822;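 further: viability read after 17.5 h compound exposure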)
How it was run: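 Multiplexed viability counter screen run in PGC/ERR cells treated with compounds for 17.5 h at 37 C; live-cell protease signal measured by CellTiter-Fluor fluorescence.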

[15] = biological target: Retinoic acid receptor RXR-alpha (Homo sapiens) (UniProt P19793); assay: qHTS assay to identify small molecule agonists of the RXR signaling pathway (AID 1159527; calls by dose curve; further: nearly all actives have a fitted effect of over 35% in size)
Retinoic acid receptor RXR-alpha (Homo sapiens), sequence (P19793 whole entry, looked up): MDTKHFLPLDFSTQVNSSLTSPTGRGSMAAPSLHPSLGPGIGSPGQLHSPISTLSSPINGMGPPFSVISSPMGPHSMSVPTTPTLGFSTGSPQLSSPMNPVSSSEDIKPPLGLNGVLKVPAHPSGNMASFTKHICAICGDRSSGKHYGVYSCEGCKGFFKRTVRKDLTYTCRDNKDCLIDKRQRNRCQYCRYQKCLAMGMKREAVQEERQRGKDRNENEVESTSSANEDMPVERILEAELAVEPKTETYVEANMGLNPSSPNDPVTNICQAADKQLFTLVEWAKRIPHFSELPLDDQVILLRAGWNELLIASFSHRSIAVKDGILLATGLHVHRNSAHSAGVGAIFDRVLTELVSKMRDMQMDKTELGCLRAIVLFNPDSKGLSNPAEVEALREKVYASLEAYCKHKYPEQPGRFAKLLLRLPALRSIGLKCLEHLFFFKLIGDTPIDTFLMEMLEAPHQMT
How it was run: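 GeneBLAzer RXR-alpha-UAS-bla HEK 293T cells in medium with 2% charcoal-stripped FBS, pre-incubated 5 hr at 37 C, then exposed to compounds 16 hr. Beta-lactamase reporter read by FRET substrate, 2 hr room temperature, 460/530 nm emission.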

| Structure (SMILES) | Potency [1] | Potency [2] | Potency [3] | Potency [4] | Potency [5] | Potency [6] | Potency [7] | Potency [8] | Potency [9] | Potency [10] | Potency [11] | Potency [12] | Potency [13] | outcome [14] | Potency [15] |
| --- | --- | --- | --- | --- | --- | --- | --- | --- | --- | --- | --- | --- | --- | --- | --- |
| CC(=O)Nc1cc(S(=O)(=O)O)cc2cc(S(=O)(=O)O)c(N=Nc3ccccc3)c(O)c12 | inactive | inactive | inactive | inactive | inactive | inactive | inactive | 24.3 µM (active) | inactive |  |  |  |  |  |  |
| C[C@@H](CN(C)C)CN1c2ccccc2Sc2ccccc21 | inactive | inactive | inactive | inactive | inactive |  |  | inactive |  | 26.6 µM (active) |  |  |  |  |  |
| COc1cc(C(=O)NC2CCN(C)CC2)ccc1Nc1ncc2c(n1)N(C1CCCC1)CC(F)(F)C(=O)N2C | 7.11 µM (active) | inactive | inactive | 50.4 µM (active) | 6.34 µM (active) | inactive | 31.8 µM (active) |  |  | 15.8 µM (active) | 15.9 µM (active) | 22.3 µM (active) | 2.5 µM (active) |  |  |
| CC(C)=CCC1C(=O)N(c2ccccc2)N(c2ccccc2)C1=O | inactive | inactive | inactive | inactive | inactive | inactive | inactive | inactive | inactive | inactive |  | inactive | inactive |  |  |
| Nc1nc2ccc([N+](=O)[O-])cc2s1 |  | inactive | inactive | inactive |  |  |  |  | inactive |  |  | inactive | inactive | inactive |  |
| COC(=O)[C@H]1[C@H]2C[C@@H]3c4[nH]c5cc(OC)ccc5c4CCN3C[C@H]2C[C@@H](OC(=O)/C=C/c2ccc(O)c(OC)c2)[C@@H]1OC | inactive | inactive | inactive | inactive | inactive | inactive | inactive | inactive |  | 13.3 µM (active) |  |  |  |  |  |
| C=C/C(C)=C/C/C=C(\C)CCC=C(C)C | inactive | inactive | inactive | inactive |  | inactive |  | inactive |  | inactive | inactive | inactive |  |  |  |
| O=C1c2ccccc2C(=O)C1c1ccc(Br)cc1 | inactive | inactive | inactive | inactive |  | inactive | inactive | inactive | inactive | inactive | inactive | inactive | inactive |  |  |
| O=C(/C=C/c1ccccc1)OCCc1ccccc1 | inactive | inactive | inactive | inactive | inactive | inactive | inactive | inactive | 2.73 µM (active) | inactive |  | inactive | inactive |  |  |
| Nc1nnc(-c2ccc([N+](=O)[O-])o2)o1 | inactive | inactive | inactive | inactive | inactive |  | inactive | inactive | inactive | 6.86 µM (active) |  | inactive |  |  |  |
| O=c1cc(-c2ccccc2)oc2cc(O)cc(O)c12 | inactive | inactive | inactive | inactive | inactive |  | inactive |  | 0.969 µM (active) |  |  | inactive | inactive |  |  |
| CC(O)c1ccccc1 (stereo not drawn) |  | inactive | inactive | inactive |  | inactive | inactive | inactive | inactive | inactive | inactive | inactive | inactive |  | inactive |
| CCOC(=O)c1ccc(I)cc1 | inactive | inactive | inactive | inactive | inactive |  | inactive | inactive | inactive | inactive | inactive | inactive | inactive |  | inactive |
| OC1(c2ccccc2)CCNCC1 | inactive | inactive | inactive | inactive |  | inactive | inactive | inactive | inactive | inactive | inactive | inactive |  |  | inactive |
| CN1CCCN=C1COC(=O)C(O)(c1ccccc1)C1CCCCC1 (stereo not drawn) |  | inactive | inactive | inactive | inactive | inactive | inactive | inactive | inactive | inactive | inactive | inactive |  |  |  |
| O=C(CCCN1CC=C(n2c(=O)[nH]c3ccccc32)CC1)c1ccc(F)cc1 | inactive | inactive | inactive | inactive | inactive | inactive |  | inactive | inactive | inactive | inactive | inactive | inactive |  |  |
| Cc1cccc(O)c1N | inactive | inactive | inactive | inactive |  |  | inactive | inactive | inactive | 13.8 µM (active) | inactive | inactive | inactive |  |  |
| CC(CC1c2ccccc2CCc2ccccc21)CN(C)C (stereo not drawn) |  | inactive | inactive | inactive | inactive |  |  | inactive | inactive |  | inactive | inactive |  |  | inactive |
| FC(F)(F)c1ccccc1Cl |  | inactive | inactive | inactive |  | inactive | inactive | inactive | inactive |  | inactive | inactive |  |  | inactive |
| CO/N=C(/C(=O)N[C@@H]1C(=O)N2C(C(=O)O)=C(COC(N)=O)CS[C@H]12)c1ccco1 | inactive | inactive | inactive | inactive | inactive |  | inactive | inactive | inactive | inactive | inactive | inactive | inactive |  | inactive |
| O=[N+]([O-])c1cc(C2CCCCC2)c(O)c([N+](=O)[O-])c1 |  | inactive | inactive | inactive | inactive |  |  | inactive | inactive | 4.31 µM (active) |  |  |  |  | inactive |
